Results on 86 compounds are retold here after PubChem BioAssay AID1974 (The Scripps Research Institute Molecular Screening Center, 2009).

Out of some 300,000 compounds screened, about 3,200 (1.1%) were called active. The sample holds actives, similar compounds and a random draw of the others, so the mix is not that of the screen.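 How the source made its calls: active means inhibition above the campaign mean inhibition plus 3 SD (cut at about 35% in these data); inactive means the rest.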

Broadly, the inhibition is the relative decrease from the control value, in per cent.

For the experiment, the target named is Glutathione S-transferase omega-1 (Homo sapiens) (UniProt P78417). The experiment is described as follows: human GSTO1 enzyme inhibition – biochemical, fluorescence polarization, counter-screen for RBBP9 inhibitor project, primary screen (AID 1974).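 Further: 0% = GSTO1-1 with DMSO and 100% = wells lacking GSTO1-1 enzyme.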 Particulars: recombinant GSTO1, activity-based probe fluorescence polarization; at 5.96 µM; stronger effect = higher value.
Chain of Glutathione S-transferase omega-1 (Homo sapiens) (P78417 whole entry, looked up): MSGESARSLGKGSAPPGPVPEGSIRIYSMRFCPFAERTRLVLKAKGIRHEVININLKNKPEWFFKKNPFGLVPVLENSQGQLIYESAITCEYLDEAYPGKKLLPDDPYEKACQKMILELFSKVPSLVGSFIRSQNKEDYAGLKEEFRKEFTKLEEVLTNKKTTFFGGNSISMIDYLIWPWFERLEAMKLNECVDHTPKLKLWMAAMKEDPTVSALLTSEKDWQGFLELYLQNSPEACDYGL
Take `O=[N+]([O-])c1ccc(N/N=C/c2ccccc2)cc1`: the inhibition is 2.07% (inactive).
On to `Cc1cc(C(=O)N/N=C/c2ccccc2[N+](=O)[O-])c(C)o1`, for which the inhibition was -0.23% (inactive).
The figure for `Oc1ccc(CNc2ccccc2O)cc1` is 41.7% (active); for `COc1ccc(COC(=O)NC(C(=O)O)c2ccccc2)cc1` (stereo unspecified) it is 8.98% (inactive); for `CSc1nsc(SCC(=O)Nc2cc(C(=O)O)ccc2C)n1` it is -0.11% (inactive).
For the compound `COc1cc(/C=N/NC(=O)c2cc(C)n(-c3ccc(F)cc3)c2C)cc(OC)c1O`, the inhibition is 35.7% (active).
The value for `Cc1ccc(NC(=O)C(C)OC(=O)Cc2c[nH]c3ccccc23)cc1S(=O)(=O)N1CCOCC1` (stereo unspecified) was 11.7% (inactive).
`Cc1ccc2c(c1)N(CC(=O)NCC1CCCO1)C(=O)CO2` (stereo unspecified): the inhibition was -3.07% (inactive).
Consider `COc1ccccc1N(C)S(=O)(=O)c1ccc(Cl)c(C(=O)Nc2ccncc2)c1`, for which the inhibition was 1.75% (inactive).
The figure for `Cn1c(SCC(=O)N/N=C/c2ccc(O)c(O)c2)nc2ccccc21` is 52% (active); for `CCOc1ccc(C(C)=O)cc1COC(=O)CN1C(=O)NC2(CCCC2)C1=O` it is 10.1% (inactive); for `Oc1ccc2ccccc2c1N=Nc1nccs1` it is 52% (active).
Take `CN(CC1CCCO1)S(=O)(=O)c1ccc(C(=O)Nc2ccc(F)cc2)cc1` (stereo unspecified): the inhibition was 2.1% (inactive).
`COc1ccc2cc(S(=O)(=O)Nc3ccccn3)ccc2c1`: the inhibition was 2.15% (inactive).
Take `COc1ccc(OCCCC(=O)OC(C)C(=O)Nc2ccccc2[N+](=O)[O-])cc1` (stereo unspecified): the inhibition was -0.91% (inactive).
As to `Cc1ccccc1NCC(=O)N/N=C\c1ccc([N+](=O)[O-])s1`, the inhibition is 15.2% (inactive).
In the case of `COCCn1c(SC(C)C(=O)NC2CC2)nnc1-c1cccc(C)c1` (stereo unspecified), the inhibition is 12.9% (inactive).
As to `Cc1ccc(/C=N/NC(=O)CN2CCN(Cc3ccccc3)CC2)s1`, the inhibition was -7.48% (inactive).
In the case of `Cc1ccsc1/C=N/Nc1ccc(Cl)nn1`, the inhibition was -1.2% (inactive).
With `COCC(=O)Nc1c(I)c(C(=O)NCC(O)CO)c(I)c(C(=O)N(C)CC(O)CO)c1I` (stereo unspecified), the inhibition was 3.24% (inactive).
The figure for `CCN(CCCNC(=O)CCn1c(=O)[nH]c2ccsc2c1=O)c1ccccc1` is 0.71% (inactive); for `Cc1nn(Cc2ccccc2)c2c1C(c1ccccc1)C(C#N)=C(N)O2` (stereo unspecified) it is 6.98% (inactive); for `COC(=O)c1ccc(CSc2nncn2N)cc1` it is 61% (active).
In the case of `COc1ccc(Cl)cc1NC(=O)CN1CCN(C(=O)N2CCOCC2)CC1`, the inhibition was 1.76% (inactive).
Turning to `CC(=O)c1ccc(-c2ccc(Cn3c(C)nc4cc(N)c(C)nc43)cc2)cc1`, the inhibition is 4.41% (inactive).
The figure for `O=C(O)c1[nH]c2ccccc2c1C(c1cccc(O)c1)c1c(C(=O)O)[nH]c2ccccc12` is 50.4% (active); for `O=[N+]([O-])c1ccc(C=Nc2ccc(Cl)cc2Cl)s1` it is 38.5% (active); for `COc1ccc2oc(C(=O)N(CC(C)C)C3CCS(=O)(=O)C3)c(C)c2c1` (stereo unspecified) it is -0.98% (inactive).
On to `CCOC(=O)c1cnc2nc(SCc3ccccc3Cl)[nH]n2c1=O`, for which the inhibition was -25.6% (inactive).
For `CCN(CCCNC(=O)c1ccc2c(c1)NC(=O)CN2C)c1cccc(C)c1`, the inhibition was 52.9% (active).
With `COc1ccc(-c2cnc(SCCNC(=O)c3ccc4c(c3)OCO4)[nH]2)cc1`, the inhibition is -3.18% (inactive).
For `CCOC(=O)N1CCC(NC(=O)CCc2ccccc2)CC1`, the inhibition was -0.86% (inactive).
Turning to `O=C1Nc2c(Br)cc(Br)cc2C1(O)N1CCOCC1` (stereo unspecified), the inhibition was 71.2% (active).
The value for `Cc1nc2nc(C)c(CCC(=O)N3CCN(c4ccccc4)CC3)c(C)n2n1` was 8.27% (inactive); that for `CCOCCn1[nH]c2ccccc2c1=O` was 1.49% (inactive).
The figure for `O=C(Cc1ccc(Cl)cc1)NC(=S)Nc1ccccc1O` is -0.02% (inactive).
The figure for `COC(=O)CCCC1=CC2=CC(=O)C(C)(OC(=O)c3cccs3)C(=O)C2=CN1CC(C)C` (stereo unspecified) is 19.4% (inactive); for `CCN(CC(=O)Nc1c(F)cccc1F)C(=O)c1ccc(S(=O)(=O)N2CCCCC2)cc1` it is 3.32% (inactive); for `COc1ccccc1CC(=O)NCCc1c[nH]c2ccccc12` it is 5.81% (inactive).
In the case of `Cc1cccn2c(=O)nc(SCC(=O)NCc3ccccc3Cl)nc12`, the inhibition is 0.44% (inactive).
In the case of `CC1(C)S[C@@H]2[C@H](N=CN3CCCCCC3)C(=O)N2[C@H]1C(=O)O`, the inhibition is 1.77% (inactive).
Regarding `O=C(Oc1ccc(-c2nnco2)cc1)c1ccc(F)c(S(=O)(=O)N2CCOCC2)c1`, the inhibition was 3.94% (inactive).
Consider `Clc1ccccc1CSc1nnc(-c2ccco2)c(-c2ccco2)n1`, for which the inhibition was 53% (active).
For `Cc1ccc(S(=O)(=O)N(C)c2ccc(OCC(=O)OCC(=O)N(CC#N)c3ccccc3)cc2)cc1`, the inhibition was 2.81% (inactive).
As for `O=[N+]([O-])c1ncc(Br)cc1Nc1ccccc1`, the inhibition was 13.4% (inactive).
As for `Cc1csc2nc(O)c(C(=O)NCCN3CCOCC3)c(=O)n12`, the inhibition is -2.86% (inactive).
Turning to `OCC[C@H]1C[C@H](O)[C@@H](O)[C@]2(Cc3ccccc3CO2)O1`, the inhibition was 2.49% (inactive).
`Oc1cccc(/C=N/Nc2ccc(Cl)nn2)c1O`: the inhibition was 73% (active).
With `CCCOc1ccc(/C=N/NC(=O)C2CC2)c(OCCC)c1`, the inhibition is 5.8% (inactive).
In the case of `CN(CC(=O)NNC(=O)CNC(=O)c1ccccc1Cl)S(=O)(=O)c1ccc(Cl)cc1`, the inhibition was 5.54% (inactive).
Consider `CCCNC(=O)c1onc(CSc2ccc(F)cc2)c1C(=O)NC(C)C`, for which the inhibition is -6.69% (inactive).
The figure for `Cc1ccc(N(Cc2cc3ccccc3[nH]c2=O)C(=O)c2cccs2)cc1` is 0.73% (inactive).
On to `CC(OC(=O)CCC(=O)c1ccccc1)C(=O)Nc1ccc(F)cc1` (stereo unspecified), for which the inhibition is 3.4% (inactive).
`CC(=O)N(C)c1ccc(NC(=O)C(F)(F)F)cc1`: the inhibition is 2.55% (inactive).
Consider `CC1(C)Cc2ccccc2-c2[nH]c(=S)[nH]c(=O)c21`, for which the inhibition is 3.5% (inactive).
Consider `CCOc1ccc(CC(=O)NCCS(=O)(=O)N2CCN(c3ccccc3)CC2)cc1`, for which the inhibition was 2.49% (inactive).
The value for `Cc1onc(-c2c(F)cccc2Cl)c1C(=O)N(C)CC(=O)Nc1cccc(F)c1` was 6.99% (inactive); that for `CSc1ccc(NC(=O)/C=C/C(=O)O)cc1` was 0.81% (inactive).
Regarding `CN(C)CCN(C(=O)CN1C(=O)c2ccccc2C1=O)c1nc2cc3c(cc2s1)OCCO3`, the inhibition is 1.93% (inactive).
Regarding `CC(=O)CC[C@@H](C)O[C@@H]1OC(C)[C@H](O)CC1O` (stereo partly specified), the inhibition is -1.35% (inactive).
As to `Brc1ccc(CSc2ccc(-c3ccco3)nn2)cc1`, the inhibition was -3.33% (inactive).
Turning to `CC1(c2nnc(-c3ccncc3)o2)CC(c2cccnc2)=NO1` (stereo unspecified), the inhibition is 7.77% (inactive).
The value for `O=C(OCC1O[C@@H](OC(=O)c2cc(O)c(O)c(O)c2)[C@@H](OC(=O)c2cc(O)c(O)c(O)c2)[C@@H](OC(=O)c2cc(O)c(O)c(O)c2)[C@@H]1OC(=O)c1cc(O)c(O)c(O)c1)c1cc(O)c(O)c(O)c1` (stereo partly specified) was 43.9% (active).
For the compound `CN(C)C1=NC[C@H](Cc2ccccc2)N1CCc1ccc(F)cc1`, the inhibition was 0.73% (inactive).
In the case of `CC(C)CN(C(=O)COC(=O)c1ccc(Cl)c(N)c1)c1c(N)n(Cc2ccccc2)c(=O)[nH]c1=O`, the inhibition is 3.23% (inactive).
In the case of `Cc1cc2nc3c(=O)n(Cc4ccccc4)c(=O)[nH]c3nc2cc1N`, the inhibition is 44.9% (active).
Turning to `C/C(=N/Nc1ccc(Cl)cc1)c1cnnc(-c2ccccc2)n1`, the inhibition was -2.69% (inactive).
As to `CCOc1ccc(NC(=O)CCC(=O)N/N=C/c2ccc([N+](=O)[O-])s2)cc1`, the inhibition was 5.9% (inactive).
The value for `CCCCn1c(N)c(N(CC(C)C)C(=O)CN(C)S(=O)(=O)c2ccc(F)cc2)c(=O)[nH]c1=O` was 16.4% (inactive); that for `COC(=O)c1cc(CNC(=O)CC(C)c2ccccc2)ccc1OC` (stereo unspecified) was 3.39% (inactive); that for `Oc1ccc(N=Nc2nccs2)c(O)c1` was 36.6% (active).
Regarding `COc1ccc(NC(=O)CCC(=O)N2CCN(S(=O)(=O)c3ccc(C)cc3)CC2)c(OC)c1`, the inhibition was -6.89% (inactive).
As for `Cc1nn(-c2ccccc2)c2c1C(c1ccc(F)cc1)C(C#N)=C(N)O2` (stereo unspecified), the inhibition was 25.3% (inactive).
In the case of `Nc1ccccc1/C=N\N=C/c1ccccc1N`, the inhibition is 8.02% (inactive).
The figure for `COc1ccc(Cc2nnc(SCC(=O)N(c3ccccc3)C(C)C)n(N)c2=O)cc1` is -0.68% (inactive); for `CCN(C(=O)COC(=O)c1cc(NS(=O)(=O)c2ccc(Cl)c([N+](=O)[O-])c2)ccc1O)C1CCCCC1` it is 38.5% (active); for `O=c1[nH]c(/C=C/c2cccc(Br)c2)nc2ccccc12` it is -7.5% (inactive).
`COCCCN(C(=O)CSCc1ccc(C)cc1)c1c(N)n(Cc2ccccc2)c(=O)[nH]c1=O`: the inhibition was -12.2% (inactive).
Take `COc1ccc(CNC(=O)[C@@H]2CC=C[C@@H]3CCN(C4CC4)C(=O)[C@@H]32)cc1`: the inhibition is -0.21% (inactive).
The value for `CC(C)(C)c1ccc(NC(=O)NCc2ccco2)cc1` was 3.61% (inactive); that for `Cc1ccnc(NC(=O)CNC(=O)c2ccccc2)c1` was -2.68% (inactive); that for `CS(=O)(=O)c1ccc(C(=O)OCC(=O)NNC(=O)COc2ccc(Cl)cc2)cc1` was 1.2% (inactive).
The value for `Nc1ccc2nc3c(=O)[nH]c(=S)[nH]c3nc2c1` was 53.3% (active); that for `CCCCN1C(N)=NC[C@@H]1Cc1ccccc1` was -4.9% (inactive).
Turning to `O=C(NCc1ccccn1)Nc1ccc(Cl)cc1`, the inhibition is -3.8% (inactive).
Consider `COc1ccc(NC(=O)CN(C)C(=O)c2cccc(S(=O)(=O)N3CCN(c4ccccc4)CC3)c2)cc1`, for which the inhibition was 0.96% (inactive).
